{"source": "PubChem BioAssay (EPA / NIEHS)", "note": "Records with an inconclusive call do not appear. Calls of active or inactive are those of the source. How the source made its calls: active means hit-call score of the fitted dose curve at least 0.9, where 1 is the maximum; inconclusive means response in the unintended direction; inactive means score below 0.9."}
{"biological_target": "human Serotonin, 5-Hydroxytryptamine Receptor 6 (5HT6), HTR6 (gene 3362) (UniProt P50406)", "sequence (P50406 whole entry, looked up)": "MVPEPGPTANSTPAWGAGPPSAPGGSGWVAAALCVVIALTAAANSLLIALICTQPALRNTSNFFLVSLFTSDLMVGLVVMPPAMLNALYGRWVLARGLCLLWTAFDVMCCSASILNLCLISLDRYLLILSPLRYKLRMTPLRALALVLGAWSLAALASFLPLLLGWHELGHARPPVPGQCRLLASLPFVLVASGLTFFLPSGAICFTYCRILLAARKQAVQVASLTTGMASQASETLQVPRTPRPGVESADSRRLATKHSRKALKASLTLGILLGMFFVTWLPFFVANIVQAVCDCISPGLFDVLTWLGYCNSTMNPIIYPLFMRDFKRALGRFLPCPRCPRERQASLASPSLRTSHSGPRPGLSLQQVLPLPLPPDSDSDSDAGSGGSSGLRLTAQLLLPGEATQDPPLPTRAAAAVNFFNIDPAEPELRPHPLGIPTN", "experiment": "NVS_GPCR_h5HT6: NovaScreen (NVS) G Protein-Coupled Receptor Assay for human Serotonin, 5-Hydroxytryptamine Receptor 6 (5HT6) (AID 2283253)", "method_in_brief": "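Filter scintillation counting of radioligand displacement from HEK293-expressed 5HT6, 1 hour post-dose, with loss of signal relative to DMSO. Single 25 uM duplicates first, with concentration series for confirmation.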"}
{"smiles": "CCCCCOC(=O)c1ccccc1C(=O)OCCCCC", "outcome": "inactive"}
{"smiles": "CCOC(=O)[C@]1(c2ccccc2)Oc2ccccc2[C@@H]1N", "AC50": "0.824 µM (active)"}
{"smiles": "O=[N+]([O-])c1ccc(Oc2ccc(Cl)cc2Cl)cc1", "outcome": "inactive"}
{"smiles": "[Cl-].[Cl-].[Hg+2]", "AC50": "1.56 µM (active)"}
{"smiles": "CCC[CH2][Sn]([Cl])([CH2]CCC)[CH2]CCC", "AC50": "5.51 µM (active)"}
{"biological_target": "human Adenosine A1 Receptor (AdoRA1), ADORA1 (gene 134) (UniProt P30542)", "sequence (P30542 whole entry, looked up)": "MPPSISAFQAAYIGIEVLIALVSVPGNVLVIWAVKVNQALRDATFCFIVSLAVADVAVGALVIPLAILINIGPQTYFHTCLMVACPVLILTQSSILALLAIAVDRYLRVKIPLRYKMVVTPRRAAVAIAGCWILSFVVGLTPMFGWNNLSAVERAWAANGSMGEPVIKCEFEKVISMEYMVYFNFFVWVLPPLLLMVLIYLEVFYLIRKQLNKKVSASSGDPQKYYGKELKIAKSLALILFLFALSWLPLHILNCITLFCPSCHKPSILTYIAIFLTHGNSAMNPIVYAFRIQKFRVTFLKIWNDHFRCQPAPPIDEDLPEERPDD", "experiment": "NVS_GPCR_hAdoRA1: NovaScreen (NVS) G Protein-Coupled Receptor Assay for human Adenosine A1 Receptor (AdoRA1) (AID 2283254)", "method_in_brief": "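Each chemical is first tested twice at 25 uM, actives later in dilution series, against a radioligand bound to human cortex membranes; after 1 h, filter-retained counts are compared with DMSO controls, lower signal indicating displacement.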"}
{"smiles": "COP(=S)(OC)SCN1C(=O)c2ccccc2C1=O", "AC50": "13.7 µM (active)"}
{"smiles": "CCC[CH2][Sn]([Cl])([CH2]CCC)[CH2]CCC", "AC50": "25 µM (active)"}
{"smiles": "Nc1ccc(N=Nc2ccccc2)cc1", "outcome": "inactive"}
{"smiles": "Cc1cccc(N)c1N", "AC50": "8.22 µM (active)"}
{"biological_target": "human Serotonin, 5-Hydroxytryptamine Receptor 7 (5HT7), HTR7 (gene 3363) (UniProt P34969)", "sequence (P34969 whole entry, looked up)": "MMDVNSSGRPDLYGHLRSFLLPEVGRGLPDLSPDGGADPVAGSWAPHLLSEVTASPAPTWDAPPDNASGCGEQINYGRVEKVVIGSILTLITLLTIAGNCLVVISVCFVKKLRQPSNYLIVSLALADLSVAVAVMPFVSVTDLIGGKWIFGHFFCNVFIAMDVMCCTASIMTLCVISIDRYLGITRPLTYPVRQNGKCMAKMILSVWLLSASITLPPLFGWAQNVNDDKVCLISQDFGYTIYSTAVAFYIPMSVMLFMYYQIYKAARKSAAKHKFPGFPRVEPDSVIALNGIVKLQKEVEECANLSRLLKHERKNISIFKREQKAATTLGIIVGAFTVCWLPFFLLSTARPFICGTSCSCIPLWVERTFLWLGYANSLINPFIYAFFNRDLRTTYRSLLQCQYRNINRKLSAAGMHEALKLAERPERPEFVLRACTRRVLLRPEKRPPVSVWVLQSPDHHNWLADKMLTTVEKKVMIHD", "experiment": "NVS_GPCR_h5HT7: NovaScreen (NVS) G Protein-Coupled Receptor Assay for human Serotonin, 5-Hydroxytryptamine Receptor 7 (5HT7) (AID 2283255);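 further: hits reduce specific radioligand binding relative to DMSO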", "method": "NVS_GPCR_h5HT7 is a biochemical, single-readout assay that uses extracted gene-proteins from CHO in a cell-free assay. Measurements were taken 1 hour after chemical dosing in a 96-well plate.NVS_GPCR_h5HT7 is one of one assay component(s) measured or calculated from the NVS_GPCR_h5HT7 assay. It is designed to make measurements of radioligand binding, a form of binding reporter, as detected with scintillation counting signals by Filter-based radiodetection technology.Data from the assay component NVS_GPCR_h5HT7 was analyzed into 1 assay endpoint. This assay endpoint, NVS_GPCR_h5HT7, was analyzed in the positive analysis fitting direction relative to DMSO as the negative control and baseline of activity. Using a type of binding reporter, loss-of-signal activity can be used to understand changes in the binding as they relate to the gene HTR7. Furthermore, this assay endpoint can be referred to as a primary readout, because the performed assay has only produced 1 assay endpoint. To generalize the intended target to other relatable targets, this assay endpoint is annotated to the gpcr intended target family, where the subfamily is rhodopsin-like receptor.\nBinding assays used specific radioligands (tritiated, iodinated) with non-radioactive competitive displacement ligands in agonist or antagonist protocols (as indicated) and various reference compounds and inhibitors to titrate specific binding to receptors and transporters. Most enzyme assays (CYPs, kinases, phosphatases, proteases, HDACs) used recombinant protein and specific substrates (fluorescence mostly, some colorimetric and radioactive) and inhibitors, followed by a biochemical separation of substrate and product. All assays for the biochemical HTS were initially run in duplicate at a single concentration (10 uM for CYP450 assays and 25 uM for all others). […] Each assay was run with positive and negative controls, and concurrent controls on every plate. The follow-up (secondary) screen tested active chemical-pairs in concentration series, as well as a few additional assays not tested in the primary screen, some selected negative inactives, and several cases re-run in the concentration series for confirmatory purposes."}
{"smiles": "CCOC(=O)[C@]1(c2ccccc2)Oc2ccccc2[C@@H]1N", "AC50": "0.0948 µM (active)"}
{"smiles": "CCCCCCCCOC(=O)c1ccc(C(=O)OCCCCCCCC)c(C(=O)OCCCCCCCC)c1", "outcome": "inactive"}
{"smiles": "CCCCCCCCn1sccc1=O", "AC50": "17.9 µM (active)"}
{"smiles": "CCN(CC)CCO", "outcome": "inactive"}
{"smiles": "O=C(N[C@H](c1ccccc1)[C@@H]1CN2CCC1CC2)c1c(Cl)ccc(C(F)(F)F)c1Cl", "AC50": "28.5 µM (active)"}
{"smiles": "[Cl-].[Cl-].[Hg+2]", "AC50": "0.928 µM (active)"}
{"smiles": "CCC[CH2][Sn]([Cl])([CH2]CCC)[CH2]CCC", "AC50": "0.354 µM (active)"}
{"biological_target": "human Adenosine A2a Receptor (AdoRA2a), ADORA2A (gene 135) (UniProt P29274)", "sequence (P29274 whole entry, looked up)": "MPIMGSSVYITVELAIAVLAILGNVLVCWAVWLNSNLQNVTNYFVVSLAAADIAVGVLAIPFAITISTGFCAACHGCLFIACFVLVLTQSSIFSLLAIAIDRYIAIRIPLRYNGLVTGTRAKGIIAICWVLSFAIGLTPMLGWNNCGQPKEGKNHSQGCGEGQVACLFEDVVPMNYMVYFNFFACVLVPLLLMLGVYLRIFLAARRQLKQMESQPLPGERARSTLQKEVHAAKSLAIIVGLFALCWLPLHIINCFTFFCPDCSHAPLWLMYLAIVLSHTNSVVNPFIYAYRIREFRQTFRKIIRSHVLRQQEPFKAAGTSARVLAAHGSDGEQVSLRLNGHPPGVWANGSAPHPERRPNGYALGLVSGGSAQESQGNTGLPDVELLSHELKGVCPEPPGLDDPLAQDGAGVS", "experiment": "NVS_GPCR_hAdoRA2a: NovaScreen (NVS) G Protein-Coupled Receptor Assay for human Adenosine A2a Receptor (AdoRA2a) (AID 2283256)", "method_in_brief": "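HEK293-derived receptor preparation, radioligand displacement, 1.5 h, filtration + scintillation read. Loss of bound signal scored vs DMSO. Single-point 25 uM in duplicate first, then concentration-response for actives.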"}
{"smiles": "CC(C)(O)c1cnn2c(-c3ccc(F)c(-c4c(F)cccc4C#N)c3)cnc2n1", "AC50": "0.0738 µM (active)"}
{"smiles": "[Cl-].[Cl-].[Hg+2]", "AC50": "5.19 µM (active)"}
{"smiles": "CCC[CH2][Sn]([Cl])([CH2]CCC)[CH2]CCC", "AC50": "6.46 µM (active)"}
{"smiles": "Nc1ccc(Cl)cc1N", "AC50": "2.4 µM (active)"}
{"smiles": "CCNS(=O)(=O)C(F)(F)C(F)(F)C(F)(F)C(F)(F)C(F)(F)C(F)(F)C(F)(F)C(F)(F)F", "AC50": "14.5 µM (active)"}
{"smiles": "Cc1cccc(N)c1N", "AC50": "4.24 µM (active)"}
{"biological_target": "human Adrenergic, Alpha 2A Receptor (Adra2A), ADRA2A (gene 150) (UniProt P08913)", "sequence (P08913 whole entry, looked up)": "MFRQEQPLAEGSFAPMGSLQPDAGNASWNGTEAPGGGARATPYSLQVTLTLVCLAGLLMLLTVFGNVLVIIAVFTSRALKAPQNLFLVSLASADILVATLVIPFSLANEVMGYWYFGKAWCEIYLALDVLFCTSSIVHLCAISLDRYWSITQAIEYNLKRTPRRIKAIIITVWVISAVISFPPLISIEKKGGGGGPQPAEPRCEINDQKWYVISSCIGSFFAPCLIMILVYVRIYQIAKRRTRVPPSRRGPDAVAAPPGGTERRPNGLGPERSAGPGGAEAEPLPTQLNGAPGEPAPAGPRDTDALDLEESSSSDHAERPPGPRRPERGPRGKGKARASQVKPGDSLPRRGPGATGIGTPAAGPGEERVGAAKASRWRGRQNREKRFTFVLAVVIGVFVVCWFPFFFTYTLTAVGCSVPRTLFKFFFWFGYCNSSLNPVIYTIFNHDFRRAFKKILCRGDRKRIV", "experiment": "NVS_GPCR_hAdra2A: NovaScreen (NVS) G Protein-Coupled Receptor Assay for human Adrenergic, Alpha 2A Receptor (Adra2A) (AID 2283257)", "method_in_brief": "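Displacement of a specific radioligand from HT29 membrane protein was counted by filter scintillation after 1 h. Compounds were screened in duplicate at 25 uM, and actives were retested in concentration series. Fitting was positive-direction against DMSO.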"}
{"smiles": "CCOC(=O)[C@]1(c2ccccc2)Oc2ccccc2[C@@H]1N", "AC50": "6.2 µM (active)"}
{"smiles": "CCCCCCCCn1sccc1=O", "outcome": "inactive"}
{"smiles": "[Cl-].[Cl-].[Hg+2]", "AC50": "2.23 µM (active)"}
{"smiles": "CCC[CH2][Sn]([Cl])([CH2]CCC)[CH2]CCC", "AC50": "3.65 µM (active)"}
{"biological_target": "human Adrenergic, Beta 1 Receptor (Adrb1), ADRB1 (gene 153) (UniProt P08588)", "sequence (P08588 whole entry, looked up)": "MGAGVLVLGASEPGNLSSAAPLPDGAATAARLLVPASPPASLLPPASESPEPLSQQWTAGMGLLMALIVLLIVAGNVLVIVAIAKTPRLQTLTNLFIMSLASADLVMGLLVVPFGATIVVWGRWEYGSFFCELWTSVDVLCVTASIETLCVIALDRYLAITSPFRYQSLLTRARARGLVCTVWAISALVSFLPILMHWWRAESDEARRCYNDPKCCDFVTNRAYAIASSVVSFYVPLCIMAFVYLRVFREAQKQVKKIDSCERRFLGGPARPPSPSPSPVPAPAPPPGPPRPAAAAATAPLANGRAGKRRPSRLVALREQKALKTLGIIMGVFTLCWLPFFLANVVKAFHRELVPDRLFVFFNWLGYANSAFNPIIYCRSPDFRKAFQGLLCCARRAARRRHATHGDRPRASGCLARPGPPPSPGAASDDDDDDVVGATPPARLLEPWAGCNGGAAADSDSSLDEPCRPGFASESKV", "experiment": "NVS_GPCR_hAdrb1: NovaScreen (NVS) G Protein-Coupled Receptor Assay for human Adrenergic, Beta 1 Receptor (Adrb1) (AID 2283258)", "method_in_brief": "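Membranes/protein extracted from human neuroepithelioma cells, radioligand competition binding read by filtration and scintillation 2 h post-dose. Single 25 uM duplicate screen, then concentration-response follow-up; DMSO as negative control.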"}
{"smiles": "CCCCCOC(=O)c1ccccc1C(=O)OCCCCC", "outcome": "inactive"}
{"smiles": "CCOC(=O)[C@]1(c2ccccc2)Oc2ccccc2[C@@H]1N", "AC50": "1.41 µM (active)"}
{"smiles": "CCCCCCCCOC(=O)c1ccc(C(=O)OCCCCCCCC)c(C(=O)OCCCCCCCC)c1", "outcome": "inactive"}
{"smiles": "O=[N+]([O-])c1ccc(Oc2ccc(Cl)cc2Cl)cc1", "outcome": "inactive"}
{"smiles": "CCCCCCCCn1sccc1=O", "AC50": "12.2 µM (active)"}
{"smiles": "O=C(N[C@H](c1ccccc1)[C@@H]1CN2CCC1CC2)c1c(Cl)ccc(C(F)(F)F)c1Cl", "AC50": "37.5 µM (active)"}
{"smiles": "[Cl-].[Cl-].[Hg+2]", "AC50": "0.303 µM (active)"}
{"smiles": "CCC[CH2][Sn]([Cl])([CH2]CCC)[CH2]CCC", "AC50": "1.25 µM (active)"}
